Assay outcomes (PubChem)
TSHR ag = TSH receptor (human) agonism | Potency, µM (titrated, usually from 57.1 µM), for the others: at the highest dose activation, hits mostly activators | HEK293-CNG-TSHR cells (CNG channel as cAMP sensor), membrane potential dye, cAMP | AID 926 | P16473 | 73,000 compounds, 0.48% hits; active = well fitted activation curve with a large enough effect in the main read-out, with a control signal flat, not every such curve was filed as active; inconclusive = small, poorly fitted or top-dose-only effect, or a change in a side signal; inactive = no such curve, though single readings can be large or run the other way; % of control where 0% means no effect;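 also: the control signal comes from parental cells without the receptor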
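HEK 293 cells stably expressing TSHR and a modified CNG channel, with CNG-only parental cells as counterscreen, were preloaded 60 min at room temperature with membrane potential dye containing 100 uM RO 20-1724. Compound exposure was 30 min, and depolarization was read as fluorescence at 590 nm.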
HEK293 cAMP ctrl = raises cAMP in parental HEK293 cells, TSHR agonist counter-screen. parental HEK293 CNG cAMP sensor, membrane potential fluorescence. Potency, µM (series often up to 57.1 µM), without a hit: at the highest dose activation, most hits filed as activators. 73,000 compounds, 2.5% hits. AID 938; also: % of control where 0% means no effect; nearly all actives have a fitted effect of over 55% in size
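Parental HEK 293 cells stably expressing a cAMP-gated CNG channel were loaded with membrane potential dye containing 100 uM RO 20-1724 for 60 min. Compound added for 30 min; depolarization read as fluorescence intensity at 590 nm.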
ERK AVP block = inhibitors of vasopressin-stimulated ERK signaling pathway; HEK293-V1b, vasopressin-stimulated pERK AlphaScreen; Potency, µM (series often up to 57.5 µM), inactives show top-dose activity, negative = inhibition, hits mostly inhibitors; 72,000 compounds, 0.99% hits; AID 995; also: % is scaled to controls: 0 for no effect and ±100 for the full control effect; nearly all actives have a fitted effect of over 55% in size
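HEK293 cells stably expressing V1b receptor, seeded overnight in 1% FBS, were treated with compounds for 30 min at 37C, then stimulated 5 min with 25 nM vasopressin; phospho-ERK read by AlphaScreen SureFire after lysis.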
Casp7 inh = caspase-7 (human) inhibition, allosteric or competitive | P55210 | recombinant caspase-7, Ac-DEVD-AFC fluorescence rate | Potency, µM (highest dose often 57.5 µM), inactives show at the top dose activity change, negative = inhibition, usual class: inhibitors | 75,000 compounds, 0.02% hits | AID 889; active = well fitted inhibition curve with a large enough effect in the main read-out, with a control signal flat, not every such curve was filed as active; inconclusive = small, poorly fitted or top-dose-only effect, or a change in a side signal; also: % of control where 0% means no effect
Caspase-1 inhib = allosteric or competitive inhibitors of human caspase-1 | P29466 | Caspase-1 enzyme, Ac-WEHD-AFC fluorogenic rate | Potency, µM (titrated, usually from 57.5 µM), without a hit: at the highest dose activity change, negative = inhibition, hits mostly inhibitors | 75,000 compounds, 0.03% hits | AID 900;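 also: plate controls were vehicle for no effect and no substrate for full effect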
GBA mod = modulators of human glucocerebrosidase. P04062. purified enzyme, resorufin glucoside fluorescence (screen aimed at inhibitors), 20 min. Potency, µM. 48,000 compounds, 1.1% hits; in the data active = potency below about 15 µM; inconclusive = mostly about 16 µM to 33 µM;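 also: the screen sought inhibitors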
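Compounds titrated against 0.2 nM normal enzyme, 30 uM resorufin beta-D-glucopyranoside substrate, citrate/phosphate buffer with taurocholate and tween-20, pH 5.9. Reaction ran 20 min at room temperature; fluorescence (Ex 548/Em 600) gave AC50.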
An asterisk follows results filed as active; i = inactive; ? = inconclusive; . = not tested or not shown; ! = repeats disagree; [ ] = dose if it differs, or a comment. Shown are actives, neighbours in structure and some others; about 4.5% of the full set was active somewhere. Unless noted, calls follow the shape of the dose curve; as a rule, active = well fitted curve in the direction sought with a large enough effect; inconclusive = small, poorly fitted or top-dose-only effect, or another doubt; inactive = no such curve, though single readings can be large; an effect the other way counts as inactive or inconclusive. Potency is read from the fitted curve at half-maximal effect.

SMILES	TSHR ag	HEK293 cAMP ctrl	ERK AVP block	Casp7 inh	Caspase-1 inhib	GBA mod
CCCC(=O)Nc1ccc(N2CCN(C(=O)CCC)CC2)cc1	-3.3%	-7.5%	1.9%	1.1%	2.8%	>76.9
CO[C@H]1COC(=O)C/C=C\[C@@H](C)[C@H](OC)COC(=O)[C@H]2CCCN2C(=O)C/C=C\[C@@H]1C	-6.9%[11.4 µM]	-3.2%[11.4 µM]	1.0%[11.5 µM]	-0.6%[11.5 µM]	-1.1%[11.5 µM]	.
COc1ccccc1-n1c(SC)nc(O)cc1=O	?	31.6µM*	-2.0%	0.0%	-1.8%	.
COc1cc(Nc2nc(SCC#N)nc3ccccc23)cc(OC)c1OC	?	-43.5%	-12.3%	0.5%	-0.1%	>76.9
CC(C)=NO[C@@H](C)c1cn([C@H](CO)Cc2ccccc2)nn1	-7.2%[11.4 µM]	-5.3%[11.4 µM]	12.3%[11.5 µM]	1.4%[11.5 µM]	-1.4%[11.5 µM]	.
COC(=O)C(C)Sc1nc2c(c(=O)[nH]c(=O)n2C)n1CCC(C)C (stereo not given)	8.8%	1.0%	31.6µM*	0.6%	-3.2%	>76.9
Cc1onc(-c2ccccc2Cl)c1C(=O)Nc1ccc(F)c(F)c1	-0.7%	10.1%	-10.3%	1.0%	-1.1%	i
CCC/C=C(\CCC)C(NC(=O)c1ccccc1)c1ccc(C(=O)OC)cc1 (stereo not given)	?	3.16µM*	33.3%	-0.7%	-1.2%	.
COC(=O)c1c(OC)cc2c(c1C)Oc1c(Cl)c(OC(C)=O)c(Cl)c(C)c1C(=O)O2	.	.	16.8%	-0.5%	-1.9%	.
CCCC(c1nnnn1Cc1ccc(F)cc1)N1CCN(C2CCCCC2)CC1 (stereo not given)	?	?	31.6µM*	1.4%	0.4%	>76.9
O=C(O)[C@H](Cc1c[nH]c2ccccc12)N1C(=O)c2ccccc2C1=O	2.7%[11.4 µM]	0.3%[11.4 µM]	2.9%[11.5 µM]	2.0%[11.5 µM]	0.6%[11.5 µM]	.
COc1ccccc1CNc1cc(-c2ccccc2C)ncn1	?	15.8µM*	-27.9%	-5.1%	-1.5%	.
C=CCn1c(SCC(=O)Nc2cc(C)c(Cl)cc2OC)nnc1-c1ccco1	?	25.1µM*	-0.6%	-2.8%	-2.1%	>76.9
CCOC(=O)CCN1C(=O)[C@H]2[C@H]3[C@H](O)[C@H](O)C/C(=N/OCC(C)C)[C@H]3CC[C@@H]2C1=O	-2.4%[11.4 µM]	-3.7%[11.4 µM]	6.5%[11.5 µM]	1.7%[11.5 µM]	1.0%[11.5 µM]	.
CC1CCN(c2nc(-c3ccncc3)nc3ccccc23)CC1	?	?	-29.9%	-0.9%	-2.4%	.
CC1CCCCN1C(=O)CSc1nc2ccsc2c(=O)n1Cc1ccccn1 (stereo not given)	21.1%	16.0%	25.1µM*	-5.1%	-2.5%	>76.9
CSc1ccc(NC(=O)[C@H]2CCCC[C@@H]2C(=O)O)cc1	0.8%[11.4 µM]	-1.6%[11.4 µM]	-1.5%[11.5 µM]	0.1%[11.5 µM]	-0.3%[11.5 µM]	.
COc1ccc(C)cc1NC(=O)CN1CCN(c2ccccc2F)CC1	?	15.8µM*	-20.3%	-1.2%	-2.8%	>76.9
CCOc1ccc(S(=O)(=O)n2c(C)nc3ccccc32)cc1	9.1%	13.3%	-4.4%	-0.8%	-2.5%	.
CCOC(=O)c1ccccc1NC(=O)C1COc2ccccc2O1 (stereo not given)	?	25.1µM*	11.7%	-1.7%	-8.3%	.
BrC(c1cccc2ccccc12)c1cccc2ccccc12	3.7%[11.4 µM]	8.9%[11.4 µM]	18.0%[11.5 µM]	-2.9%[11.5 µM]	-1.8%[11.5 µM]	.
COc1ccccc1N(CCC#N)C(=O)CSc1ccc2c(c1)OCCO2	25.1µM*	5.5%	-4.7%	0.5%	-0.7%	>76.9
COCCNC(=O)c1ccc(Cc2nc3ccccc3[nH]2)cc1	0.3%	-14.5%	.	-1.1%	-1.9%	.
CCCCn1c(SCC(=O)Nc2nnc(C(C)C)s2)nc2c1c(=O)n(C)c(=O)n2C	?	1.58µM*	?	0.8%	-1.0%	>76.9
CCCCC[C@H](O)/C=C\[C@H]1[C@H](C/C=C\CCCC(=O)O)[C@@H](O)C[C@H]1O (tested in a mixture with another compound)	?	12.6µM*	?	0.5%[25.7 µM]	2.3%[25.7 µM]	.
SMILES	TSHR ag	HEK293 cAMP ctrl	ERK AVP block	Casp7 inh	Caspase-1 inhib	GBA mod
O=C(O)Cc1c[nH]c2ccc(F)cc12	.	25.6%[11.4 µM]	-11.6%[11.5 µM]	2.4%[11.5 µM]	-6.9%[11.5 µM]	.
O=C1CC(O)(C(F)(F)F)Oc2c1ccc1ccccc21 (stereo not given)	?	?	15.8µM*	-8.8%	-12.4%	.
CCC(=O)OCN1C(=O)C=CC1=O	2.8%[11.4 µM]	5.2%[11.4 µM]	12.2%[11.5 µM]	2.3%[11.5 µM]	3.4%[11.5 µM]	.
O=C1C[C@@H](O)[C@@H](O)[C@H]2[C@@H]3C(=O)N(C[C@@H]4CCCO4)C(=O)[C@@H]3CC[C@H]12	-5.3%[11.4 µM]	-2.9%[11.4 µM]	12.7%[11.5 µM]	0.9%[11.5 µM]	-3.7%[11.5 µM]	.
C=CCn1c(C)cc(C(=O)CSc2nc3ccccc3o2)c1C	?	25.1µM*	-27.4%	-7.4%	-3.3%	>76.9
COc1ccc(-n2c(=O)c(C)nc3cnc(Oc4cccc(Cl)c4)nc32)cc1	?	15.8µM*	2.4%	-0.6%	-2.2%	.
Cc1nn(-c2ccccc2)c2c1C(c1ccncc1)C(C#N)=C(N)O2 (stereo not given)	0.6%	27.6%	.	2.7%	0.4%	.
O=C1c2ccccc2C(Cc2ccncc2)(Cc2ccncc2)c2ccccc21	?	3.16µM*	-7.8%	0.7%	1.8%	.
CCCCOc1ccc(S(=O)(=O)n2c(C)nc3ccccc32)cc1	?	3.16µM*	31.5%	-1.8%	-3.5%	.
Clc1ccc(CSc2nnc(-c3ccncc3)o2)c(Cl)c1	?	20µM*	30.5%	-7.1%	-2.9%	>76.9
COc1ccc(CC(=O)N2CC3(C)CC2CC(C)(C)C3)cc1OC (stereo not given)	.	14.1%[11.4 µM]	31.6µM*	-1.9%	-1.4%	.
C=CCn1c(-c2c[nH]c3ccccc23)n[nH]c1=S	-3.3%	-8.2%	-13.5%	-0.1%	-1.1%	>76.9
CCc1ccc2c(O)c3c(cc2c1C(=O)OC)C(=O)c1c(O)ccc(O)c1C3=O	.	.	5.8%	-11.2%	-11.2%	.
COc1ccccc1-c1nc(N(C)C)c2ccccc2n1	.	4.0%	-5.2%	0.3%	-2.1%	.
Cc1cc(NC(=O)CSc2nc3ccsc3c(=O)n2Cc2ccccn2)n[nH]1	4.0%	2.4%	-22.8%	-0.7%	-2.9%	>76.9
O=C(CSc1nc2ccccc2c(=O)n1Cc1ccco1)c1ccc(F)cc1	?	25.1µM*	15.7%	-4.6%	-4.0%	>76.9
O=c1cc(-c2ccc(O)c(O)c2)oc2cc(O[C@@H]3O[C@@H](CO)[C@@H](O)[C@@H](O)[C@H]3O)cc(O)c12	-5.5%	-2.4%	.	.	.	.
[O-][N+](CCO)(CCO)c1ncnc2nc[nH]c12	-1.7%[11.4 µM]	29.2%[11.4 µM]	6.3%[11.5 µM]	1.8%[11.5 µM]	2.2%[11.5 µM]	.
O=C(CSc1nc2c(cnn2-c2ccc(F)cc2)c(=O)[nH]1)N1CCCc2ccccc21	?	25.1µM*	24.9%	-12.7%	-9.2%	.
Brc1cnc(N2CCCC2)nc1N1CCOCC1	8.2%	8.5%	?	-1.0%	-0.3%	14.6*
